Screening data deposited in PubChem by several laboratories.
Hits are enriched below; roughly 11% of the tested compounds scored in any of these assays.
WT yeast gro inh: growth inhibition of WT strain, primary screen, mitochondrial fusion inhibitor project, WT and mutant strains, chemical genetic | mitochondrial fusion phenotypic screen | inhibition, % at 10 µM | 190,000 compounds, 2.1% hits | AID 1362, 2008; in the data active = inhibition above about 58%; tested in S. cerevisiae
Autophagy mod: autophagy modulators in MEF cells, primary screen, imaging, high-content, MEF GFP-LC3; calls only at 10 µM (by protocol); MEF GFP-LC3 puncta imaging; test concentration mostly 10 µM; 190,000 compounds, 0.98% hits;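 active = percentage of spot-positive cells more than 3 SD above its plate mean, without a fluorescence outlier flag or 80% toxicity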;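 note: spot-positive cell cutoff set from DMSO-treated cells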
Insulin prom up: insulin promoter activators in MIN6 cells, imaging, high-content screening, mouse beta cells | MIN6 insulin promoter-GFP reporter; stronger effect = higher value | z-score at 5 µM | 190,000 compounds, 0.3% hits;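 active = z-score above 3 at 5 µM with at least 500 cells counted in the well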
L major viab: Leishmania major promastigote growth inhibition, primary screen; Leishmania major promastigotes, resazurin fluorescence viability; inhibition, % at 10 µM; 200,000 compounds, 9% hits; AID 1063, 2008; in the data active = inhibition above about 50%;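 note: promastigotes grown with compound for 44 hours at 28 °C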
Insulin prom inh: inhibitors of insulin promoter-driven GFP, primary screen, imaging, TRM-6 cells (human fetal islet line), eGFP reporter, cell count | reporter expression induced with tamoxifen | inhibition, % at 2 µM | 130,000 compounds, 0.9% hits | AID 1273, 2008;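 active = inhibition above the mean plus 3 SD, with well images judged a real hit on visual review, cut at about 60% in these data, passing the limit was not always enough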
Active calls of the source: *; i = inactive; ? = inconclusive; / = no result shown; + = active, no number.

SMILES	WT yeast gro inh	Autophagy mod	Insulin prom up	L major viab	Insulin prom inh
N#C/C(=N\Nc1ccc(F)cc1)C(=N)N1CCCCC1	11.9	i	0.54	77.6*	2.9
CCOc1ccc(NS(=O)(=O)c2ccc(OCC)c3ncccc23)cc1	10.4	i	0.47	5.2	21.4
CCCCOC(=O)N/N=C/C=C/c1ccccc1	13.0	i	-0.25	-5.0	0.0
CCc1ccc(C(=O)COC(=O)C(Cc2ccccc2)NC(=O)c2ccc(Cl)cc2)cc1 (stereo not drawn)	17.3	i	-0.26	75.2*	-68.6
CCN(CC)c1ccc(/C=C2/SC(=O)N(C(C)C)C2=O)o1	56.8	?	/	99.4*	/
CCOc1ccccc1NC(=O)CN(c1ccc(OC)cc1)S(=O)(=O)c1c(C)noc1C	22.9	+	0.96	30.6	/
Cc1cc(Cl)ccc1Oc1ccccc1C(=O)CC#N	45.3	i	0.35	18.2	18.2
COC(=O)c1[nH]c2c(c1C)C(=O)CC(c1cc(OC)ccc1OC)C2 (stereo not drawn)	4.0	/	-1.09	18.3	/
NC(=O)C1CCN(C(=O)COc2ccc(Nc3ccccc3)cc2)CC1	/	/	-0.72	/	/
CCOC(=O)N/N=C(\C)c1ccc(-n2cnnn2)cc1	1.9	i	-0.1	-3.6	-20.0
COc1ccc(-c2ccnc(SCC(=O)N3CCN(c4ccccc4)CC3)n2)cc1	/	/	0.43	/	/
Cc1cccc(C)c1NC(=O)CNc1ncnc2sc(C)c(C)c12	-2.1	i	0.03	7.4	/
CCOc1ccc(Cl)cc1CN1CCOCC1	-26.4	i	/	3.9	41.4
COCCn1c(-c2ccc(Br)cc2)csc1=Nc1cccnc1	18.3	i	-0.34	39.3	/
CCCCC1=NN(C(=O)c2cccnc2)C(O)(C(F)(F)F)C1 (stereo not drawn)	/	/	-0.07	/	/
O=C1CN(Cc2cc(=O)oc3cc4c(cc23)CCC4)CCN1	-12.4	i	-0.88	-3.4	/
CC1CCN(c2ncnc3ccccc23)CC1	-10.5	i	?	30.9	-11.1
COc1ccc(C(=O)NCC2CCCO2)cc1 (stereo not drawn)	-13.2	i	0.57	6.6	35.7
CC(/C=N/NC(=O)c1cc(-c2cccnc2)nc2c1c(C)nn2-c1ccccc1)=C\c1ccccc1	6.7	+	-0.72	56.9*	/
O=S(=O)(Nc1ccc(N=Nc2ccccc2)cc1)c1ccccc1	-4.5	i	0.8	-4.5	/
Cc1ccc([N+](=O)[O-])cc1S(=O)(=O)NCCc1c(C)[nH]c2ccccc12	1.8	i	/	95.9*	38.9
Cc1cc(N2CCN(C(=O)c3ccco3)CC2)n2nc(C)c(-c3ccccc3)c2n1	63.0*	i	2.41	12.7	-13.3
Cn1c(CCN2CCOCC2)nc2cc(NC(=O)COc3ccc(Cl)cc3)ccc21	-1.2	i	-0.53	19.7	/
Clc1ccc(CN(CC2CCCO2)C(c2cccs2)c2nnnn2C2CCCC2)cc1 (stereo not drawn)	10.8	i	-0.33	54.7*	34.3
Cc1cc(C(=O)COC(=O)c2ccc([N+](=O)[O-])o2)c(C)n1CC1CCCO1 (stereo not drawn)	43.0	i	0.29	81.5*	-7.1
SMILES	WT yeast gro inh	Autophagy mod	Insulin prom up	L major viab	Insulin prom inh
Cc1nc2ccccc2c(=O)n1NC(=O)c1ccc([N+](=O)[O-])cc1	8.8	i	0.32	-7.1	55.6
O=C1CN(S(=O)(=O)c2cc(Cl)ccc2Cl)CCN1	-12.8	i	0.33	8.6	27.8
CCN(CC)c1ccc(N=Cc2ccccc2[N+](=O)[O-])cc1	2.6	i	0.36	11.8	-175.0
O=C(c1cccc(C(=O)N2CCN(Cc3ccccc3)CC2)c1)N1CCN(Cc2ccccc2)CC1	4.1	i	-0.23	-6.7	/
CCCCOc1cccc(OCC(=O)Nc2nc3ccccc3[nH]2)c1	13.0	i	-0.09	20.6	/
S=C(NCc1ccccc1)N1CCN(Cc2ccc3c(c2)OCO3)CC1	60.4*	i	/	92.1*	/
CC(=O)c1ccc(Nc2nc(=O)c3cccnc3s2)cc1	1.2	i	0.24	-4.7	79.3*
CCOC(=O)c1cnc2ccc(C)cc2c1Nc1ccc(N2CCOCC2)cc1	42.9	i	0.03	52.5*	42.9
Cc1ccc(NC(=O)OCCN2CCN(Cc3ccccc3)CCC2=O)cc1	-10.8	i	0.46	74.1*	-138.1
O=C(Nc1ccc2c(c1)OCO2)C1Cc2ccccc2CN1S(=O)(=O)c1cccs1 (stereo not drawn)	9.3	i	-0.74	98.9*	/
O=C(NCCCN1CCOCC1)C(=O)N/N=C/c1ccc2c(c1)OCO2	-15.4	i	0.75	1.4	33.3
CCCCCCOC(=O)Nc1ccc(S(=O)(=O)Nc2cccc([N+](=O)[O-])c2)cc1	-27.1	i	-0.25	35.3	-7.4
